Eight sequences from publication PMC7862700, “An all-to-all approach to the identification of sequence-specific readers for epigenetic DNA modifications on cytosine” can be followed below.

Common to all, as to assay: DAPPL (digital affinity profiling via proximity ligation, sequencing); 10 mM Tris-HCl pH 7.5, 50 mM NaCl, 1 mM DTT, 4% glycerol, room temperature, 30 min; GST-TFs on glutathione beads, 16-mer random dsDNA library, 0.1% formaldehyde crosslink after washing; high values mean tight binding
What all share (conditions): protein: recombinant; tags: N-terminal GST; dsDNA, one strand shown

One assay addresses T1, FLI1 (Homo sapiens, UniProt Q01543 1-452).
T1 sequence: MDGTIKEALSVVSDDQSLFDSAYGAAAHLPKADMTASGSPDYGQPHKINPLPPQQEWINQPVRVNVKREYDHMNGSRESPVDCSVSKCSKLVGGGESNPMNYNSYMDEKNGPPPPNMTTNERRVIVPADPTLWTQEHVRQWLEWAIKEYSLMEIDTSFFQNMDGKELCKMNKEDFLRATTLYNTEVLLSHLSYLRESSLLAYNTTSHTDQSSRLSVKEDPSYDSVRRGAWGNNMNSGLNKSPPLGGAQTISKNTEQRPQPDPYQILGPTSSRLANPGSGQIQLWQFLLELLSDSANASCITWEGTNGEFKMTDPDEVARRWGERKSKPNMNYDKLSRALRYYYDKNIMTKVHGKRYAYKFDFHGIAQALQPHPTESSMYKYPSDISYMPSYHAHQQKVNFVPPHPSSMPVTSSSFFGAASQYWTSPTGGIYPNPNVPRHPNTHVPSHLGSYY
In outline: (§1)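 A tag-only sample was pooled with DNA-barcoded human transcription factors that had been expressed in yeast as GST fusions and captured on glutathione beads. The pools were incubated for 30 min at room temperature with 200 nmole of a random double-stranded 16-mer DNA library in Tris/NaCl/DTT/glycerol buffer, then washed, crosslinked with 0.1% formaldehyde, proximity-ligated (BsaI/T4 ligase, 1 h, 37 °C), PCR-amplified and sequenced on an Illumina NextSeq500. Binding signal is each hexamer's read frequency for a factor divided by its frequency for the tag-only sample.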

The target in another assay is T2, ELK1 (Homo sapiens, UniProt P19419 1-428).
T2 sequence: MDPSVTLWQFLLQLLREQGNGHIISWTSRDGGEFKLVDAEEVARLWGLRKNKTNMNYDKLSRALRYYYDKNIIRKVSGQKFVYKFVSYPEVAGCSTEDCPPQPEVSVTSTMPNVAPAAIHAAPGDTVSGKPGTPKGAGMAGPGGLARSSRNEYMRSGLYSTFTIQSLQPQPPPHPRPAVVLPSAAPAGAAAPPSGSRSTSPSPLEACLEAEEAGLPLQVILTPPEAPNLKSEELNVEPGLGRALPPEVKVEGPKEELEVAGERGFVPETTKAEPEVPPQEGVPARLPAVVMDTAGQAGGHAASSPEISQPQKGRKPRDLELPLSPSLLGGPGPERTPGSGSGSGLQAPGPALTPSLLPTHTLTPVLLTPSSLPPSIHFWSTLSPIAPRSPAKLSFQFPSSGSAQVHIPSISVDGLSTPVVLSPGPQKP
A digest of the protocol:
as §1

For another assay, the target named is T3, GABPA (Homo sapiens, UniProt Q06546 1-454).
T3 sequence: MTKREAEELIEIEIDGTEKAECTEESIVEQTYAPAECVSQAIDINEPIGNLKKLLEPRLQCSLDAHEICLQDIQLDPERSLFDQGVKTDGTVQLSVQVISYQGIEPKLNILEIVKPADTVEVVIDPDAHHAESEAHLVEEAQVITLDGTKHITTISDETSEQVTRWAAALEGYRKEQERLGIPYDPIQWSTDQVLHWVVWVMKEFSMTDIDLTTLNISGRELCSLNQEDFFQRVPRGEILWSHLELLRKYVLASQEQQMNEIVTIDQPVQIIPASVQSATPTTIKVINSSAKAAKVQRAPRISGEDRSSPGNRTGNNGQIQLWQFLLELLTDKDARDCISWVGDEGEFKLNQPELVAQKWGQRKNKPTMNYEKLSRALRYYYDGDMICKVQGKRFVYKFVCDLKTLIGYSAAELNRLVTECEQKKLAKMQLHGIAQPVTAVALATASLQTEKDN
A digest of the protocol: as §1

The next assay has as its target T4, ERG (Homo sapiens, UniProt P11308 1-479).
T4 sequence: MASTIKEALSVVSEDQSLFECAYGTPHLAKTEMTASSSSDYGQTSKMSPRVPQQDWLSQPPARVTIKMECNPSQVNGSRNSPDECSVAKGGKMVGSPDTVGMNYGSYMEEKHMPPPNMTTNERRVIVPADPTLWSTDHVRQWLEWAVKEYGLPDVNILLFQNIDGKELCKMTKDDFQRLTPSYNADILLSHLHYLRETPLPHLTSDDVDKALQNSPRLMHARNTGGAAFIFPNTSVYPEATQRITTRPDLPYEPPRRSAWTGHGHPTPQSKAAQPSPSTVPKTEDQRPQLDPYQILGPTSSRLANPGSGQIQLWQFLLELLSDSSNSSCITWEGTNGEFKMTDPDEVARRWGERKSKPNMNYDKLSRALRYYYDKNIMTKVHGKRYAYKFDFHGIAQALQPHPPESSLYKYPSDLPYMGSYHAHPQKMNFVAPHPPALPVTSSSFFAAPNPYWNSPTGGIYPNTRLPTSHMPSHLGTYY
A digest of the protocol:
as §1

A further assay addresses ELF1 (Homo sapiens, UniProt P32519 1-619). A digest of the protocol: as §1
For another assay, the target named is T5, EHF (Homo sapiens, UniProt Q9NZC4 1-300).
T5 sequence: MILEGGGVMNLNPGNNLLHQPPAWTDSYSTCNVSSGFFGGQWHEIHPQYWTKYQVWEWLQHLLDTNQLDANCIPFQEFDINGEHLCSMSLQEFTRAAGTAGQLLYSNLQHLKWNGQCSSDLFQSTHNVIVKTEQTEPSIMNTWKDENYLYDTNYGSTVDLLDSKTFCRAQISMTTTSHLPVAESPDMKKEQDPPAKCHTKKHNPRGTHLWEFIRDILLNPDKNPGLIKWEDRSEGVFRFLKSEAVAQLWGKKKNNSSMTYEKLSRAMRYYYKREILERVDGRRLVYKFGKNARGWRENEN
In outline:
as §1

A further assay concerns the target SPI1 (Homo sapiens, UniProt P17947 1-270). In outline:
as §1

A further assay has as its target SPIB (Homo sapiens, UniProt Q01892 1-262). In outline:
as §1

In a further assay the target is T6, ELK3 (Homo sapiens, UniProt P41970 1-407).
T6 sequence: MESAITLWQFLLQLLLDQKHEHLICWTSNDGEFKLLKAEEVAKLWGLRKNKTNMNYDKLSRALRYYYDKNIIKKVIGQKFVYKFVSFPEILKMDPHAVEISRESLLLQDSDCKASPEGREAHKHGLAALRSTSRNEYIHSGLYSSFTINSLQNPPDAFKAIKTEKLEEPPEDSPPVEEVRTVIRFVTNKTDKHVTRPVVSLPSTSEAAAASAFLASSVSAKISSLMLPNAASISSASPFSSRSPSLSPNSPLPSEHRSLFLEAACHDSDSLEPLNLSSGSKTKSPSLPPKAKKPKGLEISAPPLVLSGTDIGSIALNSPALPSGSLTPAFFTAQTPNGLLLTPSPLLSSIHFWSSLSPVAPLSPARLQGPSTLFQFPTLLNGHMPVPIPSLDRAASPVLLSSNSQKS
A digest of the protocol:
as §1

ELF1, sequence (P32519 whole entry): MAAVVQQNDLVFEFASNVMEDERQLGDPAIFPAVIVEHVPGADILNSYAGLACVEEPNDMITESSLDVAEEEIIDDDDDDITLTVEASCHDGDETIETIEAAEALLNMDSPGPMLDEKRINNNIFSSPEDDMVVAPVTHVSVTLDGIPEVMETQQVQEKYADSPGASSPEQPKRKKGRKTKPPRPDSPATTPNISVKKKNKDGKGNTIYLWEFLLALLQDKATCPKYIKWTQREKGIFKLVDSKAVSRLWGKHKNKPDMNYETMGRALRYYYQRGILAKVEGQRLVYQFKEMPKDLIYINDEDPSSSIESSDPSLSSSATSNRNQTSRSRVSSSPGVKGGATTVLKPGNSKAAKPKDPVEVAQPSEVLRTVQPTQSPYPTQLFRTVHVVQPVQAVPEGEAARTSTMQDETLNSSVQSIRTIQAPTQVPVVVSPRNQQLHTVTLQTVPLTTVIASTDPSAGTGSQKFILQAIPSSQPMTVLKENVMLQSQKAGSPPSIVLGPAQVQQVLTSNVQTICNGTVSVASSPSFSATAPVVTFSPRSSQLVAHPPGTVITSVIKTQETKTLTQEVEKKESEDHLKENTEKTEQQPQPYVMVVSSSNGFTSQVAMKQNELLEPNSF
SPIB, sequence (Q01892 whole entry): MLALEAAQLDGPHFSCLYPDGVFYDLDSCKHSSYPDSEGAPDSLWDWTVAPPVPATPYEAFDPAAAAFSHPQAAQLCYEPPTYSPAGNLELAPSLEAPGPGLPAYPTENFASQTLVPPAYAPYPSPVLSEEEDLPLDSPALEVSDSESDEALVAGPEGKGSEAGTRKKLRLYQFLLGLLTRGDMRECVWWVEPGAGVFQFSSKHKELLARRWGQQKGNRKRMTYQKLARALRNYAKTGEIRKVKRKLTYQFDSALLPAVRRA

With ATCTAA, the binding signal is 1.21 fold enrichment (6-mer frequency, TF over GST control) with FLI1; 1.24 fold enrichment (6-mer frequency, TF over GST control) with ELK1; 1.23 fold enrichment (6-mer frequency, TF over GST control) with GABPA; 1.17 fold enrichment (6-mer frequency, TF over GST control) with ERG; 1.23 fold enrichment (6-mer frequency, TF over GST control) in the assay with ELF1; 1.23 fold enrichment (6-mer frequency, TF over GST control) in the assay with EHF. In addition, the binding signal was 1.13 fold enrichment (6-mer frequency, TF over GST control) in the assay with SPI1; 1.21 fold enrichment (6-mer frequency, TF over GST control) in the assay with SPIB; 1.16 fold enrichment (6-mer frequency, TF over GST control) with ELK3.
Take TACCCT: the binding signal in the assay with FLI1 was 1.33 fold enrichment (6-mer frequency, TF over GST control); with ELK1, 1.34 fold enrichment (6-mer frequency, TF over GST control); with GABPA, 1.21 fold enrichment (6-mer frequency, TF over GST control); with ERG, 1.31 fold enrichment (6-mer frequency, TF over GST control); with ELF1 it was 1.36 fold enrichment (6-mer frequency, TF over GST control); with EHF, 1.38 fold enrichment (6-mer frequency, TF over GST control). Moreover, the binding signal in the assay with SPI1 was 1.36 fold enrichment (6-mer frequency, TF over GST control); with SPIB, 1.3 fold enrichment (6-mer frequency, TF over GST control); with ELK3 it was 1.41 fold enrichment (6-mer frequency, TF over GST control).
Take GCCTAA: the binding signal is 1.22 fold enrichment (6-mer frequency, TF over GST control) with FLI1; 1.17 fold enrichment (6-mer frequency, TF over GST control) in the assay with ELK1; 1.14 fold enrichment (6-mer frequency, TF over GST control) in the assay with GABPA; 1.24 fold enrichment (6-mer frequency, TF over GST control) with ERG; 1.22 fold enrichment (6-mer frequency, TF over GST control) with ELF1; 1.28 fold enrichment (6-mer frequency, TF over GST control) in the assay with EHF. Further, the binding signal was 1.11 fold enrichment (6-mer frequency, TF over GST control) with SPI1; 1.23 fold enrichment (6-mer frequency, TF over GST control) in the assay with SPIB; 1.19 fold enrichment (6-mer frequency, TF over GST control) with ELK3.
For the sequence TTGGGG, the binding signal is 1.4 fold enrichment (6-mer frequency, TF over GST control) with FLI1; 1.24 fold enrichment (6-mer frequency, TF over GST control) in the assay with ELK1; 1.33 fold enrichment (6-mer frequency, TF over GST control) with GABPA; 1.21 fold enrichment (6-mer frequency, TF over GST control) with ERG; 1.32 fold enrichment (6-mer frequency, TF over GST control) with ELF1; 1.27 fold enrichment (6-mer frequency, TF over GST control) with EHF. Moreover, the binding signal with SPI1 is 1.26 fold enrichment (6-mer frequency, TF over GST control); with SPIB it was 1.15 fold enrichment (6-mer frequency, TF over GST control); with ELK3 it was 1.31 fold enrichment (6-mer frequency, TF over GST control).
Take GCTCCG: the binding signal with FLI1 is 1.37 fold enrichment (6-mer frequency, TF over GST control); in the assay with ELK1, 1.4 fold enrichment (6-mer frequency, TF over GST control); in the assay with GABPA, 1.35 fold enrichment (6-mer frequency, TF over GST control); with ERG, 1.36 fold enrichment (6-mer frequency, TF over GST control); in the assay with ELF1 it was 1.32 fold enrichment (6-mer frequency, TF over GST control); with EHF it was 1.45 fold enrichment (6-mer frequency, TF over GST control). The binding signal is 1.25 fold enrichment (6-mer frequency, TF over GST control) with SPI1; 1.19 fold enrichment (6-mer frequency, TF over GST control) with SPIB; 1.44 fold enrichment (6-mer frequency, TF over GST control) with ELK3.
Consider CACTAA, for which the binding signal is 1.09 fold enrichment (6-mer frequency, TF over GST control) in the assay with FLI1; 1.21 fold enrichment (6-mer frequency, TF over GST control) with ELK1; 1.11 fold enrichment (6-mer frequency, TF over GST control) with GABPA; 1.1 fold enrichment (6-mer frequency, TF over GST control) with ERG; 1.18 fold enrichment (6-mer frequency, TF over GST control) with ELF1; 1.21 fold enrichment (6-mer frequency, TF over GST control) with EHF. The binding signal with SPI1 was 1.19 fold enrichment (6-mer frequency, TF over GST control); with SPIB, 1.18 fold enrichment (6-mer frequency, TF over GST control); with ELK3 it was 1.18 fold enrichment (6-mer frequency, TF over GST control).
As to CTTATC, the binding signal with FLI1 was 1.18 fold enrichment (6-mer frequency, TF over GST control); with ELK1, 1.15 fold enrichment (6-mer frequency, TF over GST control); in the assay with GABPA it was 1.16 fold enrichment (6-mer frequency, TF over GST control); with ERG, 1.1 fold enrichment (6-mer frequency, TF over GST control); with ELF1, 1.21 fold enrichment (6-mer frequency, TF over GST control); in the assay with EHF, 1.08 fold enrichment (6-mer frequency, TF over GST control). Moreover, the binding signal was 1.2 fold enrichment (6-mer frequency, TF over GST control) with SPI1; 1.21 fold enrichment (6-mer frequency, TF over GST control) with SPIB; 1.09 fold enrichment (6-mer frequency, TF over GST control) in the assay with ELK3.
As to TCTTCG, the binding signal with FLI1 is 1.45 fold enrichment (6-mer frequency, TF over GST control); with ELK1 it was 1.49 fold enrichment (6-mer frequency, TF over GST control); with GABPA it was 1.45 fold enrichment (6-mer frequency, TF over GST control); with ERG, 1.41 fold enrichment (6-mer frequency, TF over GST control); with ELF1 it was 1.51 fold enrichment (6-mer frequency, TF over GST control); with EHF, 1.31 fold enrichment (6-mer frequency, TF over GST control). Further, the binding signal is 1.47 fold enrichment (6-mer frequency, TF over GST control) with SPI1; 1.57 fold enrichment (6-mer frequency, TF over GST control) with SPIB; 1.49 fold enrichment (6-mer frequency, TF over GST control) with ELK3.
